Of roughly 7,900 targets only a part is listed; those with a hit were picked by preference. About 0.6% of all pairs of compound and target were hits.
compound: CC1=C(C=C(C=C1)NC(=O)C2=CC(=CC=C2)N(C)C)NC(=O)C3=CC=C(C=C3)O; experiment: log2 fold change, soluble protein after heating vs DMSO (PISA); higher = thermal stabilisation; K562 cells, 10 uM, 30 min; active = over 0.2 and 3.5 SD of the protein, either way, in both replicates (recomputed)
In short: (§1)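 Values are thermal stability changes relative to control samples and are taken from duplicates. They are stated as log2 fold changes. Before quantification by TMTpro 16plex LC-MS/MS with equalised channel sums, K562 cells at 2×10^6 cells/mL were treated with 10 μM compound for 30 min, heated in aliquots for 3 min across 48°C-58°C, pooled, extracted in PBS with 0.5% NP-40 at 4°C, and centrifuged at 21,000xg for 90 min to give the soluble supernatant.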

Chain of UniProt P49116 (P49116 whole entry, looked up): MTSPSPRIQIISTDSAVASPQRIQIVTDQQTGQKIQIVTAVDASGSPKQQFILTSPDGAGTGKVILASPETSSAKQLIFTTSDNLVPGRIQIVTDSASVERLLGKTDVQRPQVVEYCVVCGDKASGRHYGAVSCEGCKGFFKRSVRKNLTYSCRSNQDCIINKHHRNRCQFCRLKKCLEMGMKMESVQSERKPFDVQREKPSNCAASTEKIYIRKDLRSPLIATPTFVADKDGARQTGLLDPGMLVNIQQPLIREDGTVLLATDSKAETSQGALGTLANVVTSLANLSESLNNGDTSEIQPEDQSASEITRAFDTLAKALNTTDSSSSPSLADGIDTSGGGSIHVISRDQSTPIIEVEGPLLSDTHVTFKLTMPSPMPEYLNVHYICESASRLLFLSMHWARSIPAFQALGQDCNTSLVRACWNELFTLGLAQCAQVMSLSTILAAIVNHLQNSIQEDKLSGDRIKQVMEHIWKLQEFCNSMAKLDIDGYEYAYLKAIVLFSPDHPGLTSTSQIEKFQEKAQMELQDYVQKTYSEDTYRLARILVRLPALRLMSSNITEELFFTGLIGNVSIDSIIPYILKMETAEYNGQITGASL
Chain of UniProt Q9Y5B8 (Q9Y5B8 whole entry, looked up): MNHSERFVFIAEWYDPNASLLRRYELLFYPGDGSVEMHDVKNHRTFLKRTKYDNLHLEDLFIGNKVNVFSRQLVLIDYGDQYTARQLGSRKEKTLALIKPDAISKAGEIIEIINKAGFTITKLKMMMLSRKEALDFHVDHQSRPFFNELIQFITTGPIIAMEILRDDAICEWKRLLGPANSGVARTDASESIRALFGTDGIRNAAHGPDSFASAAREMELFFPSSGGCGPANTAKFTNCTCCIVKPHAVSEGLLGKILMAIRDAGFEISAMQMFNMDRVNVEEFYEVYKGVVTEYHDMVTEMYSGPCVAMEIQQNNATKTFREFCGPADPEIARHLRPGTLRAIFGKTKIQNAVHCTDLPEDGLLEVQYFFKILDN
Chain of UniProt Q99549 (Q99549 whole entry, looked up): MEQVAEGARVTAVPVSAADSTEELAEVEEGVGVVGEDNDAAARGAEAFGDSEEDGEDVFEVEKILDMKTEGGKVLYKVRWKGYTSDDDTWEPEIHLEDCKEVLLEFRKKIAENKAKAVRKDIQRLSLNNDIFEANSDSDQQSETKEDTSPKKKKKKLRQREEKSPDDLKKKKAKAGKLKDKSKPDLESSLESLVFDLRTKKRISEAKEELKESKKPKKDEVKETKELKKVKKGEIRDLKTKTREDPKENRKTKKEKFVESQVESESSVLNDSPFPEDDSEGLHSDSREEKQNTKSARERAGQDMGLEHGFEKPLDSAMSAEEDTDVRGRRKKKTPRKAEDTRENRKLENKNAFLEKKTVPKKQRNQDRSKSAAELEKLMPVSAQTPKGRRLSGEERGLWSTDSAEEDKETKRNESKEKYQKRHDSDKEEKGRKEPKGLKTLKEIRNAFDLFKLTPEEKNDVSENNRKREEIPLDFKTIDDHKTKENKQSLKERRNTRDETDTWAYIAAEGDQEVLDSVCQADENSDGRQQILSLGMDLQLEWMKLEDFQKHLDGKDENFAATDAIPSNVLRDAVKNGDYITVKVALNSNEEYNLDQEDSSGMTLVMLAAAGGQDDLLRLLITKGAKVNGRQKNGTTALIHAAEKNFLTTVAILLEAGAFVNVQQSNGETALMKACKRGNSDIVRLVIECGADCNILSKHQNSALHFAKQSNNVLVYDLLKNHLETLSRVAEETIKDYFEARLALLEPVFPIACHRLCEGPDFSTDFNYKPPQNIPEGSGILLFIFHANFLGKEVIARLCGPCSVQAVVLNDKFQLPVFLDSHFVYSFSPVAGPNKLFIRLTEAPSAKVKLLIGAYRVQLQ
Chain of UniProt P03905 (P03905 whole entry, looked up): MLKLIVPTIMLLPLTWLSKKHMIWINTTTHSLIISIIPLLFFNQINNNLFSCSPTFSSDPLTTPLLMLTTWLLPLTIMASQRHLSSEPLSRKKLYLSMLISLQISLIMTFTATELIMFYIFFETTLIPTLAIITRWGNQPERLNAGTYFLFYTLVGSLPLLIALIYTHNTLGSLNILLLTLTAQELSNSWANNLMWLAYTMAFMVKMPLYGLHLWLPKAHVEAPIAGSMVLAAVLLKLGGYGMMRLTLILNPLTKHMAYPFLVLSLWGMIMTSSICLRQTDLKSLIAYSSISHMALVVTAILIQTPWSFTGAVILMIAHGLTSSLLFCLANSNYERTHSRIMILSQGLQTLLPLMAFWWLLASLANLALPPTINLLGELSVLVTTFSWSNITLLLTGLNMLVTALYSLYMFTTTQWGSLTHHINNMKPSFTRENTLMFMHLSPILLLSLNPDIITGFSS
Chain of UniProt Q9H3P2 (Q9H3P2 whole entry, looked up): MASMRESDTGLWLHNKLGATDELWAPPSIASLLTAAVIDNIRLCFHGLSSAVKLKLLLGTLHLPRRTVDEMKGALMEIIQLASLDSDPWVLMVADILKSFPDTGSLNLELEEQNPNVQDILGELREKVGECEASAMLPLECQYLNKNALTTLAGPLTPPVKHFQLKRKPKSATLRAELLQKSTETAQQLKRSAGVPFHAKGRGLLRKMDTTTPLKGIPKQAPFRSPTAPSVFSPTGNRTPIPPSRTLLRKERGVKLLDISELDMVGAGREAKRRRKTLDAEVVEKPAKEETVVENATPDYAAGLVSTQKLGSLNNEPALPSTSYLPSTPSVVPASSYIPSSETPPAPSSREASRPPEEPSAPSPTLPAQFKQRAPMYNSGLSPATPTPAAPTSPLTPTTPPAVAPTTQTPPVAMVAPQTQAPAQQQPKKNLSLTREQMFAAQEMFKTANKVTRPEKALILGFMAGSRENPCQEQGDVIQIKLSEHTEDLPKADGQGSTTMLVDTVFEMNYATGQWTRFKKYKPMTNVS
Chain of UniProt Q8N4C8 (Q8N4C8 whole entry, looked up): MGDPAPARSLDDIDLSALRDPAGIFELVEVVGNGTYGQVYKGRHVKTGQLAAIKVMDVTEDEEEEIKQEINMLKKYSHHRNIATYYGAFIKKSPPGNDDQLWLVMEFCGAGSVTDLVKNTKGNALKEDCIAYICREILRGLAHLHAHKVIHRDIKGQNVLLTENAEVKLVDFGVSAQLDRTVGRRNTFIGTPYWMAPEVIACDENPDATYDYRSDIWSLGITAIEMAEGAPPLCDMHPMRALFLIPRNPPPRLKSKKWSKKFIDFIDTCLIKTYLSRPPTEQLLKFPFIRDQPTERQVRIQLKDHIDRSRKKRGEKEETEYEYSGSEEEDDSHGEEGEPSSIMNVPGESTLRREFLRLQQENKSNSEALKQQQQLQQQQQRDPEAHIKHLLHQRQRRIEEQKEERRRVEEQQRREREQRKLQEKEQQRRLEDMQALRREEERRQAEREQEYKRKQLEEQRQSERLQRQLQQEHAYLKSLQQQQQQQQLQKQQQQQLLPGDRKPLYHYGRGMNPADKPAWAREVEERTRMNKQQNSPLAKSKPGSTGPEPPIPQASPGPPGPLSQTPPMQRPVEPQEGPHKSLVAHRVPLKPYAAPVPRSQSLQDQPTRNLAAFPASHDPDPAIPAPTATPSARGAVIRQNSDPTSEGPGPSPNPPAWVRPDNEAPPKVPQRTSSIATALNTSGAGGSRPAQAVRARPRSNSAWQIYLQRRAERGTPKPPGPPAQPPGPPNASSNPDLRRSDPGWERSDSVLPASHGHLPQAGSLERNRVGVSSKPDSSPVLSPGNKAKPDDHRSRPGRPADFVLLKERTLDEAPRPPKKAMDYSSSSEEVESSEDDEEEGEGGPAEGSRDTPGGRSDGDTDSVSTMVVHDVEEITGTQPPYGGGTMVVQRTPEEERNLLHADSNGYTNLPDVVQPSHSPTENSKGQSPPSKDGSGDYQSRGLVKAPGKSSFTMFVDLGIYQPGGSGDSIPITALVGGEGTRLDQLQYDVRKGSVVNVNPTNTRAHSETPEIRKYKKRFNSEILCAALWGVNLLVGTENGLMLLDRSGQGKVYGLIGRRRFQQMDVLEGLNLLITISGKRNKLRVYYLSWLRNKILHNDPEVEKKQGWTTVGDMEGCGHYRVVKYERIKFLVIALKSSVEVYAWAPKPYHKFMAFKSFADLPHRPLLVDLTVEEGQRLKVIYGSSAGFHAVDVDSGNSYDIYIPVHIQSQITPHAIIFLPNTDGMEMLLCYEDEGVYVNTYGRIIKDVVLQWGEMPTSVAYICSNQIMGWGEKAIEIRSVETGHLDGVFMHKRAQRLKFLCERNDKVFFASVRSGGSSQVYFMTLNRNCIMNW
Chain of UniProt Q13469 (Q13469 whole entry, looked up): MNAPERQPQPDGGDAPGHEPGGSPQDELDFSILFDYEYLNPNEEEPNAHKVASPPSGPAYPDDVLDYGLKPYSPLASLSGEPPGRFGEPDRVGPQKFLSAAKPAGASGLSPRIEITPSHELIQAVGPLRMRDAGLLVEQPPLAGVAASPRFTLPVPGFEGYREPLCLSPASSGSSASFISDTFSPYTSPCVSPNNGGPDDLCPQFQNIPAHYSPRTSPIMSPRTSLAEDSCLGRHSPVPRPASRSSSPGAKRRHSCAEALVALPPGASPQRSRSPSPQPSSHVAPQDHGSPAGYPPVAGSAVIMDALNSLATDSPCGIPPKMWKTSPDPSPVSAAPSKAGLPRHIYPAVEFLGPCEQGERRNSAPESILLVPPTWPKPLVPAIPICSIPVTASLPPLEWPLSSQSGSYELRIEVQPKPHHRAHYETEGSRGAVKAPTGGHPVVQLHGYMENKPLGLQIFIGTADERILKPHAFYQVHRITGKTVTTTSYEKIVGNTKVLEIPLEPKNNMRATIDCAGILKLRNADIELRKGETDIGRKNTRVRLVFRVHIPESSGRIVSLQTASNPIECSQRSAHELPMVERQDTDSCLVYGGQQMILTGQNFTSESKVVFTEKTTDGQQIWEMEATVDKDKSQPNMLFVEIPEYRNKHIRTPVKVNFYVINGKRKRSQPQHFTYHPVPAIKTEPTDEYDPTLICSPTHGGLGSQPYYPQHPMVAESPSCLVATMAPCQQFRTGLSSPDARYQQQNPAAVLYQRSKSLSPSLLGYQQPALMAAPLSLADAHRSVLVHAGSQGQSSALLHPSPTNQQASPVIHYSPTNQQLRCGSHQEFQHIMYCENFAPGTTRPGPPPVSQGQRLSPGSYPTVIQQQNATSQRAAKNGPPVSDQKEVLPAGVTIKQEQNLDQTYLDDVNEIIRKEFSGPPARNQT

| Target | log2 fold change |
| --- | --- |
| MRPS9 (UniProt P82933) | -0.025 (inactive) |
| NMNAT1 (UniProt Q9HAN9) | 0.006 (inactive) |
| NOP53 (UniProt Q9NZM5) | 0.005 (inactive) |
| MT-ND4 (UniProt P03905) | 0.067 (inactive) |
| NHLRC2 (UniProt Q8NBF2) | 0.225 (inactive) |
| NME7 (UniProt Q9Y5B8) | -0.089 (inactive) |
| MRPS16 (UniProt Q9Y3D3) | -0.052 (inactive) |
| NR2C2 isoform 2 (UniProt P49116) | 0.029 (inactive) |
| MORC3 (UniProt Q14149) | -0.06 (inactive) |
| NQO1 (UniProt P15559) | -0.023 (inactive) |
| NDUFA7 (UniProt O95182) | 0 (inactive) |
| NOB1 (UniProt Q9ULX3) | 0.047 (inactive) |
| NOP58 (UniProt Q9Y2X3) | -0.012 (inactive) |
| NEMP1 (UniProt O14524) | 0.037 (inactive) |
| NA, A0A0B4J2A0 | -0.028 (inactive) |
| OSBPL8 (UniProt Q9BZF1) | 0.011 (inactive) |
| NFX1 (UniProt Q12986) | 0.051 (inactive) |
| OTUD4 (UniProt Q01804) | -0.017 (inactive) |
| NUMB (UniProt P49757) | 0.018 (inactive) |

| Target | log2 fold change |
| --- | --- |
| MUL1 (UniProt Q969V5) | -0.015 (inactive) |
| OXR1 (UniProt Q8N573) | -0.003 (inactive) |
| NUP210 (UniProt Q8TEM1) | 0.052 (inactive) |
| MINK1 (UniProt Q8N4C8) | 0.038 (inactive) |
| NUDT1 (UniProt P36639) | -0.058 (inactive) |
| NAA11 (UniProt Q9BSU3) | 0.006 (inactive) |
| NSDHL (UniProt Q15738) | -0.005 (inactive) |
| MIS12 (UniProt Q9H081) | -0.141 (inactive) |
| NFATC2 (UniProt Q13469) | -0.079 (inactive) |
| NUDT16 (UniProt Q96DE0) | -0.005 (inactive) |
| MRPS6 (UniProt P82932) | -0.052 (inactive) |
| MRPS18B (UniProt Q9Y676) | -0.165 (inactive) |
| MPHOSPH8 isoform 2 (UniProt Q99549) | 0.179 (inactive) |
| NEK3 (UniProt P51956) | -0.055 (inactive) |
| MT-ATP6 (UniProt P00846) | 0.041 (inactive) |
| MYH11 isoform 2 (UniProt P35749) | 0.057 (inactive) |
| NMT2 (UniProt O60551) | 0.018 (inactive) |
| NOSIP (UniProt Q9Y314) | -0.2 (inactive) |
| NELFA (UniProt Q9H3P2) | -0.124 (inactive) |

compound: CC1=CC=C(C=C1)SC2=C3C=C(SC3=CN=C2)C(=O)N; experiment: as above
In short: as §1

| Target | log2 fold change |
| --- | --- |
| MRPS9 (UniProt P82933) | -0.029 (inactive) |
| NMNAT1 (UniProt Q9HAN9) | -0.09 (inactive) |
| NOP53 (UniProt Q9NZM5) | -0.073 (inactive) |
| MT-ND4 (UniProt P03905) | 0.015 (inactive) |
| NHLRC2 (UniProt Q8NBF2) | -0.014 (inactive) |
| NME7 (UniProt Q9Y5B8) | -0.021 (inactive) |
| MRPS16 (UniProt Q9Y3D3) | 0.006 (inactive) |
| NR2C2 isoform 2 (UniProt P49116) | 0.114 (inactive) |
| MORC3 (UniProt Q14149) | -0.025 (inactive) |
| NQO1 (UniProt P15559) | 0.032 (inactive) |
| NDUFA7 (UniProt O95182) | -0.007 (inactive) |
| NOB1 (UniProt Q9ULX3) | 0.012 (inactive) |
| NOP58 (UniProt Q9Y2X3) | -0.058 (inactive) |
| NEMP1 (UniProt O14524) | 0.031 (inactive) |
| NA, A0A0B4J2A0 | 0.002 (inactive) |
| OSBPL8 (UniProt Q9BZF1) | 0.009 (inactive) |
| NFX1 (UniProt Q12986) | -0.082 (inactive) |
| OTUD4 (UniProt Q01804) | -0.035 (inactive) |
| NUMB (UniProt P49757) | -0.067 (inactive) |

| Target | log2 fold change |
| --- | --- |
| MUL1 (UniProt Q969V5) | 0.01 (inactive) |
| OXR1 (UniProt Q8N573) | 0.005 (inactive) |
| NUP210 (UniProt Q8TEM1) | 0.084 (inactive) |
| MINK1 (UniProt Q8N4C8) | -0.003 (inactive) |
| NUDT1 (UniProt P36639) | -0.064 (inactive) |
| NAA11 (UniProt Q9BSU3) | 0.06 (inactive) |
| NSDHL (UniProt Q15738) | 0.029 (inactive) |
| MIS12 (UniProt Q9H081) | -0.004 (inactive) |
| NFATC2 (UniProt Q13469) | -0.031 (inactive) |
| NUDT16 (UniProt Q96DE0) | -0.008 (inactive) |
| MRPS6 (UniProt P82932) | 0.006 (inactive) |
| MRPS18B (UniProt Q9Y676) | -0.08 (inactive) |
| MPHOSPH8 isoform 2 (UniProt Q99549) | -0.159 (inactive) |
| NEK3 (UniProt P51956) | 0.052 (inactive) |
| MT-ATP6 (UniProt P00846) | 0.008 (inactive) |
| MYH11 isoform 2 (UniProt P35749) | -0.003 (inactive) |
| NMT2 (UniProt O60551) | 0.237 (inactive) |
| NOSIP (UniProt Q9Y314) | 0.032 (inactive) |
| NELFA (UniProt Q9H3P2) | 0.011 (inactive) |
